Reference: ChEMBL document CHEMBL3433997, “St. Jude Leishmania screening dataset” (2016)

Columns and labels:
Format in all cases: functional
[1] = target: Solute carrier family 2, facilitated glucose transporter member 1 (Homo sapiens) (UniProt P11166); test: ST_JUDE_LEISH: Cytotoxicity at 2uM final concentration against transgenic Leishmania Mexicana promastigotes LmGLUT1 that are glucose transport deficient and complemented with the human glucose transporter GLUT1. Activity is measured by DNA content using SYBR green in vitro
Solute carrier family 2, facilitated glucose transporter member 1 (Homo sapiens), sequence (P11166 whole entry): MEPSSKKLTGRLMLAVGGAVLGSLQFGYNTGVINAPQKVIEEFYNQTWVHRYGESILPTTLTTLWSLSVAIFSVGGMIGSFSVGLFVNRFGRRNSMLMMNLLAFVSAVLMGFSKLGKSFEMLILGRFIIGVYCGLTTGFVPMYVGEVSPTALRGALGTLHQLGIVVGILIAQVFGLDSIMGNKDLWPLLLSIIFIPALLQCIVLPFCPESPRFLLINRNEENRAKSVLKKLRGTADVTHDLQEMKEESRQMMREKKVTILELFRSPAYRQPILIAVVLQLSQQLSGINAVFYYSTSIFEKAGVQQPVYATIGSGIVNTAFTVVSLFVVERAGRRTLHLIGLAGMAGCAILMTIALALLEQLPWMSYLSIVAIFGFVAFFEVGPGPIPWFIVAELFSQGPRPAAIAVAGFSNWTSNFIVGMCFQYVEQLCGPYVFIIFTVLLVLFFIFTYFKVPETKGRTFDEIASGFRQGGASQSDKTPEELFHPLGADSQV

[2] = target: Hexose transporter 1 (Plasmodium falciparum) (UniProt O97467); test: ST_JUDE_LEISH: Cytotoxicity at 2uM final concentration against transgenic Leishmania Mexicana promastigotes LmPfHT that are glucose transport deficient and complemented with the Plasmodium falciparum hexose transporter. Activity is measured by DNA content using SYBR green in vitro
[3] = target: Glucose transporter (Leishmania mexicana) (UniProt O61059); test: ST_JUDE_LEISH: Cytotoxicity at 2uM final concentration against transgenic Leishmania Mexicana promastigotes LmGT2 that are glucose transport deficient and complemented with the L. Mexicana glucose transporter 2. Activity is measured by DNA content using SYBR green in vitro

SMILES | inhibition [1] [%] | inhibition [2] [%] | inhibition [3] [%]
Cc1ccc2[nH]c(/C=C/c3cccc4cc[nH]c34)nc2c1 | 4.9 | 4.05 | 0.48
Cc1ccc(C(=O)Nc2cc(S(=O)(=O)N3CCCC3)ccc2OCC(F)(F)F)cc1 | 3.23 | 4.19 | 4.69
O=C(Nc1cccc(CCNCc2ccccc2)c1)Nc1cccc2ccccc12 | 10.3 | 11 | 10.9
c1ccc2c(CNc3ccnc(NCc4cccc5ccccc45)n3)cccc2c1 | 9.83 | 5.69 | 7
Cc1ccc(O)cc1Nc1ccnc2cc(-c3csc(CN4CCN(C)CC4)n3)ccc12 | 8.26 | 5.93 | 5.57
CC(C)n1c(CC2CCN(CC3CCN(C(=O)/C=C/c4ccc(Cl)c(Cl)c4)CC3)CC2)nc2ccccc21 | -1.74 | -2.38 | -2.53
CNCCNCc1ccc(-c2ccc(-c3nc4cc(C(F)(F)F)ccc4[nH]3)cc2)cc1 | -0.49 | 3.17 | 2.46
COc1ccc(C(=O)CCC(=O)N(Cc2ccc(-c3ccc(CNCCc4ccccc4)cn3)cc2)C(C)CN(C)C)cc1F (centres undefined) | 2.12 | 1.14 | 0.82
Cc1cccc(-c2nn(-c3ccccc3)c3[nH]c(=O)c(CNC4CCCC4)cc23)c1 | 2.26 | 2.39 | -0.29
Nc1nc(N)c2c(ccc3[nH]ccc32)n1 | 0.22 | 2.46 | 2.25
C[C@H]1CN(Cc2cccc(-c3cc(CNC(=O)c4cccc(CN5CCN(CCOc6ccccc6)CC5)c4)ccc3F)c2)CCN1 | 0.77 | 0.96 | 2.94
COc1ccccc1Nc1nc(C)cc(NCc2ccc(-c3c(C)noc3C)cc2)n1 | 19.5 | 9.8 | 0.51
Cc1nc(-c2ccc(-c3ccc(C(=O)Nc4ccc(-n5ccnc5)c(N5CCN(C)CC5)c4)cc3)c(C)c2)no1 | 2.82 | 2.86 | 0.79
CCN(CC)C(=O)C1CCCN(c2cc(C)nc(Nc3ccc(Cl)cc3)n2)C1 (centres undefined) | 0.86 | 1.03 | 0.51
CC(=O)NCCNc1nccc(N2CCc3ncnc(Nc4ccc(OCc5ccccn5)c(Cl)c4)c3C2)n1 | 0.91 | 1.71 | 1.9
COc1cc(CNCCCCCCNCc2cc(OC)c3ccccc3c2OC)c(OC)c2ccccc12 | 8.25 | 11.8 | 13.6
Cc1cc(N2CC=CCC2)nc(NC(=N)Nc2ccc(Cl)cc2)n1 | 6.87 | 7.74 | 6.89

SMILES | inhibition [1] [%] | inhibition [2] [%] | inhibition [3] [%]
FC(F)(F)c1cccc(CNCCCCCNCc2ccc(Cl)cc2)c1 | 2.96 | 1.16 | -0.19
COc1ccc(-c2ccc(CNC(=O)c3cccc(C#N)c3)c(F)c2)cc1CN1CCCN(C)CC1 | 0.77 | -4.93 | 0.55
Cc1[nH]c(C)c(-c2ccc(Oc3ccc(Cl)cc3)cc2)c(=O)c1C | 11.4 | 30.5 | 1.29
COc1ccc2nccc([C@@H](O)CN3CCC(NCc4ccc5c(n4)NC(=O)CS5)C(F)C3)c2c1 (some centres undefined) | 2.08 | 1.5 | 1.99
O=C(Cc1cccc(OCCCN(Cc2cccc(C(F)(F)F)c2Cl)CC(c2ccccc2)c2ccccc2)c1)NCc1ccco1 | -1.28 | 2.42 | -2.47
COc1ccc(NC2=C(c3ccccc3)C(=O)c3ccccc32)cn1 | 7.83 | 4.66 | 3.49
O=C(NCCCCN1CCC2c3cccc(O)c3CCC21)c1ccc(-c2ccccc2)cc1 (centres undefined) | 6.05 | 5.38 | 3.69
CC(C)c1cc2c(ccc3nc(N)nc(N)c32)o1 | 3.76 | 5.34 | 2.93
O=C1COC2(CN1CC1CCN(Cc3ccc(O)c(Cl)c3)C1)c1ccccc1-c1ccccc12 (centres undefined) | -0.03 | -0.11 | -0.34
N#Cc1ccc(NC2(C(=O)N3CCN(c4cccc(Cl)c4)CC3)CC2)c2ccccc12 | 2.79 | 2.36 | 0.86
CN(Cc1cccc(O)c1)C1CCN(c2cc(NC(=O)c3ccc(F)cc3)ccn2)C1 (centres undefined) | 1.94 | 2.9 | 3.61
Cc1cccnc1CNc1nccc2c(C)c(C)[nH]c12 | 2.2 | 2.33 | -0.37
C=C[C@H]1CN(CCCCCCC)CC[C@H]1CC(O)Cc1ccnc2cc(O)c(OC)cc12 (some centres undefined) | -1.66 | -0.12 | 0.32
CCNc1cc(C(=O)N[C@@H](Cc2ccccc2)[C@H](O)CNC2(CC)CC2)cc(N2CCCCS2(=O)=O)c1 | -3.85 | 2.01 | -2.45
CC(C)CCCC(C)(C)NC[C@@H](O)[C@H](Cc1ccccc1)NC(=O)c1cc(NC(C)C)cc(N2CCCCS2(=O)=O)c1 | -0.83 | -1.58 | -3.27
CCO[C@H]1CN[C@H](C#Cc2cc3c(Nc4ccc(OCc5cccc(F)c5)c(Cl)c4)ncnc3s2)C1 | 0.74 | 3.65 | 3.03
